Results taken from PubChem BioAssay (EPA / NIEHS).
Calls of active or inactive are those of the source. Rule for the calls: active = hit-call score of the fitted dose curve at least 0.9, where 1 is the maximum; inactive = score below 0.9.

Assays:
Conditions in all cases: mRNA level, 48 h; actives raise or lower the signal
[1] = read-out: MYC, MYC (gene 4609); experiment: LTEA_HepaRG_MYC: Life Technologies and Expression Analysis (LTEA) Assay for MYC using HepaRG (AID 2283518)
In short: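 MYC transcript changes, up or down relative to 0.5% DMSO, from TaqMan qRT-PCR normalized to three housekeeping genes. Human HepaRG cultures received chemicals for 48 h at eight half-log concentrations up to 100 uM, in duplicate.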

[2] = read-out: matrix metalloproteinase-3 (MMP3), MMP3 (gene 4314); experiment: LTEA_HepaRG_MMP3: Life Technologies and Expression Analysis (LTEA) Assay for matrix metalloproteinase-3 (MMP3) using HepaRG (AID 2283519)
In short: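 qRT-PCR read-out of MMP3 mRNA (normalised to three housekeeping genes) in HepaRG liver cells after 48 h chemical exposure; 8-point half-log series, top 100 uM, 0.5% DMSO vehicle. Bidirectional curve fitting against DMSO baseline.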

[3] = read-out: Paternally Expressed 10 (PEG10), PEG10 (gene 23089); experiment: LTEA_HepaRG_PEG10: Life Technologies and Expression Analysis (LTEA) Assay for Paternally Expressed 10 (PEG10) using HepaRG (AID 2283520);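 for AC50: PEG10 transcript by qRT-PCR normalised to ACTB GAPDH and POLR2A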
In short: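 After 48 h exposure of differentiated HepaRG cells (0.5% DMSO vehicle, eight concentrations up to 100 uM, duplicates), PEG10 mRNA was measured by TaqMan qRT-PCR. Values were normalised to endogenous control genes and analysed bidirectionally against vehicle.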

[4] = read-out: Nuclear factor NF-kappa-B p105 subunit (Homo sapiens) (UniProt P19838); experiment: LTEA_HepaRG_NFKB1: Life Technologies and Expression Analysis (LTEA) Assay for Nuclear Factor Kappa B Subunit 1 (NFKB1) using HepaRG (AID 2283521)
In short: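 Differentiated human HepaRG cells were exposed for 48 h in serum-free induction medium to eight concentrations (top 100 uM, half-log steps, 0.5% DMSO), in duplicate. NFKB1 mRNA was measured by TaqMan qRT-PCR, normalized to ACTB/GAPDH/POLR2A, and fitted bidirectionally against DMSO.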

[5] = read-out: Protein phosphatase 2A (PPP2R4), PTPA (gene 5524); experiment: LTEA_HepaRG_PPP2R4: Life Technologies and Expression Analysis (LTEA) Assay for Protein phosphatase 2A (PPP2R4) using HepaRG (AID 2283522)
In short: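 Using HepaRG cultures maintained in 0.5% DMSO, chemicals are tested 48 h at up to 100 uM in duplicate. Induction or suppression of PPP2R4 mRNA, measured by qRT-PCR, is fitted bidirectionally against the vehicle baseline.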

[6] = read-out: Phosphatase and tensin (PTEN), PTEN (gene 5728); experiment: LTEA_HepaRG_PTEN: Life Technologies and Expression Analysis (LTEA) Assay for Phosphatase and tensin (PTEN) using HepaRG (AID 2283523)
In short: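 HepaRG, 48 h exposure, 8-pt half-log series from 100 uM top, 0.5% DMSO vehicle, duplicates. Readout: Fluidigm qRT-PCR of PTEN transcript; housekeeping normalization (ACTB, GAPDH, POLR2A). Gain or loss fitted relative to DMSO baseline.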

[7] = read-out: solute carrier (SLC22A1), SLC22A1 (gene 6580); experiment: LTEA_HepaRG_SLC22A1: Life Technologies and Expression Analysis (LTEA) Assay for solute carrier (SLC22A1) using HepaRG (AID 2283524)
In short: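 qRT-PCR readout (TaqMan, Fluidigm arrays) of SLC22A1 transcript, normalized to three housekeeping genes; bidirectional curve fit relative to 0.5% DMSO vehicle. Differentiated human HepaRG cells, 48 h chemical exposure, top concentration 100 uM, half-log steps, eight points.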

[8] = read-out: Pyruvate Dehydrogenase Kinase 4 (PDK4), PDK4 (gene 5166); experiment: LTEA_HepaRG_PDK4: Life Technologies and Expression Analysis (LTEA) Assay for Pyruvate Dehydrogenase Kinase 4 (PDK4) using HepaRG (AID 2283525)
In short: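 HepaRG (human liver line), 48 h chemical exposure, 8-pt half-log CRC top 100 uM, 0.5% DMSO vehicle, duplicates. Readout: TaqMan qRT-PCR of PDK4 mRNA, housekeeping-normalized; gain/loss fit relative to DMSO baseline.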

[9] = read-out: NAD(P)H dehydrogenase [quinone] 1 (NQO1), NQO1 (gene 1728); experiment: LTEA_HepaRG_NQO1: Life Technologies and Expression Analysis (LTEA) Assay for NAD(P)H dehydrogenase [quinone] 1 (NQO1) using HepaRG (AID 2283526)
In short: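 In this assay, gene expression is read by qRT-PCR after 48 h exposure of HepaRG cells to eight concentrations (max 100 uM, half-log) in 0.5% DMSO. Each chemical runs in duplicate, and activity is scored relative to vehicle.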

[10] = read-out: Nuclear factor erythroid 2-related factor 2 (Homo sapiens) (UniProt Q16236); experiment: LTEA_HepaRG_NFE2L2: Life Technologies and Expression Analysis (LTEA) Assay for Nuclear factor erythroid 2-related factor 2 (NFE2L2) Transcription Factor using HepaRG (AID 2283527);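 note: TaqMan qRT-PCR transcript level normalised to ACTB GAPDH and POLR2A housekeeping genes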
In short: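 HepaRG, 48 h dosing, 8-pt half-log series from 100 uM in 0.5% DMSO, duplicates. Read-out: NFE2L2 mRNA by qRT-PCR (ACTB/GAPDH/POLR2A normalization). Bidirectional curve fit vs DMSO baseline.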

[11] = read-out: succinate dehydrogenase complex iron sulfur subunit B (SDHB), SDHB (gene 6390); experiment: LTEA_HepaRG_SDHB: Life Technologies and Expression Analysis (LTEA) Assay for succinate dehydrogenase complex iron sulfur subunit B (SDHB) using HepaRG (AID 2283528)
In short: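 HepaRG, 48 h exposure, 8-pt half-log series from 100 uM in 0.5% DMSO, duplicates. Readout: SDHB mRNA by Fluidigm qRT-PCR vs housekeeping genes; bidirectional fit relative to DMSO.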

[12] = read-out: Signal transducer and activator of transcription 3 (Homo sapiens) (UniProt P40763); experiment: LTEA_HepaRG_STAT3: Life Technologies and Expression Analysis (LTEA) Assay for Signal transducer and activator of transcription (STAT3) using HepaRG (AID 2283529)
In short: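 HepaRG, 48 h exposure, 8-pt half-log series (top 100 uM), 0.5% DMSO vehicle, duplicates. Readout: STAT3 transcript by Fluidigm qRT-PCR, housekeeping-normalized; bidirectional fit vs DMSO baseline.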

[13] = read-out: solute carrier (SLCO1B1), SLCO1B1 (gene 10599); experiment: LTEA_HepaRG_SLCO1B1: Life Technologies and Expression Analysis (LTEA) Assay for solute carrier (SLCO1B1) using HepaRG (AID 2283530)
In short: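 SLCO1B1 transcript levels were quantified by TaqMan qRT-PCR using three housekeeping genes for normalization. This followed 48 h chemical exposure (100 uM top, half-log, 8 points, 0.5% DMSO) of HepaRG liver cells, with gain or loss fitted relative to DMSO.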

[14] = read-out: sulfotransferase 2A1 (SULT2A1), SULT2A1 (gene 6822); experiment: LTEA_HepaRG_SULT2A1: Life Technologies and Expression Analysis (LTEA) Assay for sulfotransferase 2A1 (SULT2A1) using HepaRG (AID 2283531)
In short: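 Expression change of SULT2A1, by qRT-PCR with three housekeeping-gene normalization, was scored bidirectionally versus DMSO. Cells: differentiated HepaRG, dosed in duplicate for 48 h across 8 points, highest 100 µM, half-log dilution, 0.5% DMSO.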

[15] = read-out: Transforming Growth Factor (TGFA), TGFA (gene 7039); experiment: LTEA_HepaRG_TGFA: Life Technologies and Expression Analysis (LTEA) Assay for Transforming Growth Factor (TGFA) using HepaRG (AID 2283532)
In short: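 qRT-PCR read-out of TGFA transcript, normalized to three housekeeping genes, fitted bidirectionally against 0.5% DMSO baseline. Human HepaRG cultures received chemicals for 48 h at eight half-log concentrations, top 100 uM.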

[16] = read-out: TIMP1, TIMP1 (gene 7076); experiment: LTEA_HepaRG_TIMP1: Life Technologies and Expression Analysis (LTEA) Assay for TIMP1 using HepaRG (AID 2283534)
In short: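 Bidirectional change in TIMP1 transcript versus 0.5% DMSO, measured by TaqMan qRT-PCR with three housekeeping genes for normalization. HepaRG human liver cells dosed 48 h in duplicate, top concentration 100 uM with half-log dilutions.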

[17] = read-out: Tumor necrosis factor receptor 1 (TNFRSF1A), TNFRSF1A (gene 7132); experiment: LTEA_HepaRG_TNFRSF1A: Life Technologies and Expression Analysis (LTEA) Assay for Tumor necrosis factor receptor 1 (TNFRSF1A) using HepaRG (AID 2283535)
In short: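 mRNA measured by qRT-PCR (TaqMan, Fluidigm arrays) against ACTB/GAPDH/POLR2A housekeepers after 48 h chemical exposure of HepaRG cells. Top concentration 100 uM, half-log 8-point series, duplicates; vehicle 0.5% DMSO, both fit directions.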

[18] = read-out: Thyroid Hormone Responsive (THRSP), THRSP (gene 7069); experiment: LTEA_HepaRG_THRSP: Life Technologies and Expression Analysis (LTEA) Assay for Thyroid Hormone Responsive (THRSP) using HepaRG (AID 2283536)
In short: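 qRT-PCR read-out (Fluidigm TaqMan), housekeeping-normalized (ACTB/GAPDH/POLR2A). HepaRG, 48 h chemical exposure, 8-pt half-log series from 100 uM in 0.5% DMSO, duplicates. Bidirectional curve fit vs 0.5% DMSO baseline.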

[19] = read-out: Cellular tumor antigen p53 (Homo sapiens) (UniProt P04637); experiment: LTEA_HepaRG_TP53: Life Technologies and Expression Analysis (LTEA) Assay for Tumor Protein P53 (TP53) using HepaRG (AID 2283537)
In short: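 HepaRG, 48 h exposure, top 100 uM, half-log 8-point, 0.5% DMSO vehicle, duplicates. Read: TP53 mRNA by TaqMan qRT-PCR, normalised to ACTB/GAPDH/POLR2A; bidirectional fit vs DMSO.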

[20] = read-out: Transforming Growth Factor (TGFB1), TGFB1 (gene 7040); experiment: LTEA_HepaRG_TGFB1: Life Technologies and Expression Analysis (LTEA) Assay for Transforming Growth Factor (TGFB1) Transporter using HepaRG (AID 2283533)
In short: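 TGFB1 transcript measured by qRT-PCR with normalisation to three housekeeping genes (ACTB, GAPDH, POLR2A); human HepaRG line treated in duplicate for 48 hr with an 8-point series topping at 100 uM, 0.5% DMSO vehicle, bidirectionally fitted.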

Measured: AC50

Signal transducer and activator of transcription 3 (Homo sapiens), sequence (P40763 whole entry, looked up): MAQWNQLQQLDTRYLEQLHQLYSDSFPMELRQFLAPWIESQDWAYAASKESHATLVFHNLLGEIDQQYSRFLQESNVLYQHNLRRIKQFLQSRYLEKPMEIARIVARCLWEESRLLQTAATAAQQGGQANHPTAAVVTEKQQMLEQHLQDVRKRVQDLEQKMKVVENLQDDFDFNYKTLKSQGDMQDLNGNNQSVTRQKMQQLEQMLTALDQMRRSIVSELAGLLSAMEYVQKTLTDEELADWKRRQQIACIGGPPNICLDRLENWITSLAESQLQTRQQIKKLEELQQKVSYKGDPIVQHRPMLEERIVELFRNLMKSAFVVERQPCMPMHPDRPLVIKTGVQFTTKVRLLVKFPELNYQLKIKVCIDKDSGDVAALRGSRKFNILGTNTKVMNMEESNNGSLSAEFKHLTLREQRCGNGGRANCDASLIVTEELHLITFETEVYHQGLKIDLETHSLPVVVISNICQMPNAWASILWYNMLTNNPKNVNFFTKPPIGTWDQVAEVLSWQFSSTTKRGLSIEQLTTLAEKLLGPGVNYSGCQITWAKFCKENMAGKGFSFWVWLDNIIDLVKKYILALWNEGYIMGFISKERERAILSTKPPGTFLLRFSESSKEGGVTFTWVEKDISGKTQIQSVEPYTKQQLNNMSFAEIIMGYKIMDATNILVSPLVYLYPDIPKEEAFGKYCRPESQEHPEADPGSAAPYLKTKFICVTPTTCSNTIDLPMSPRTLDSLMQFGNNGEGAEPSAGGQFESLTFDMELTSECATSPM
Nuclear factor erythroid 2-related factor 2 (Homo sapiens), sequence (Q16236 whole entry, looked up): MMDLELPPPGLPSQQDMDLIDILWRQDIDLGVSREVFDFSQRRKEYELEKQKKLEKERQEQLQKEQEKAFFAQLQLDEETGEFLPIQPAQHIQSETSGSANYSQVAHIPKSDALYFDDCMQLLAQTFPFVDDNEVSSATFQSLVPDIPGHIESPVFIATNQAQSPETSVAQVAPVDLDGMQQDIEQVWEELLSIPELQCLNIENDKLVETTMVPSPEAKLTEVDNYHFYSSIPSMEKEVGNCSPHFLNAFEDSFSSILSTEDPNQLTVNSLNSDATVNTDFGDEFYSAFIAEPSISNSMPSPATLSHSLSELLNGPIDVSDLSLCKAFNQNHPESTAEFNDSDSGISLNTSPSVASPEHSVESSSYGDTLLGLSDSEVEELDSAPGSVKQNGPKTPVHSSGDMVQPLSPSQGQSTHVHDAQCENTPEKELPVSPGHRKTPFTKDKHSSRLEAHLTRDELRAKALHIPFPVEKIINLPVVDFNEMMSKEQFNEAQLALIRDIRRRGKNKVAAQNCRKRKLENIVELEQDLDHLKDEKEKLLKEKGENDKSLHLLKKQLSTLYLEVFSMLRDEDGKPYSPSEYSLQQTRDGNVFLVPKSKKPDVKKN
Nuclear factor NF-kappa-B p105 subunit (Homo sapiens), sequence (P19838 whole entry, looked up): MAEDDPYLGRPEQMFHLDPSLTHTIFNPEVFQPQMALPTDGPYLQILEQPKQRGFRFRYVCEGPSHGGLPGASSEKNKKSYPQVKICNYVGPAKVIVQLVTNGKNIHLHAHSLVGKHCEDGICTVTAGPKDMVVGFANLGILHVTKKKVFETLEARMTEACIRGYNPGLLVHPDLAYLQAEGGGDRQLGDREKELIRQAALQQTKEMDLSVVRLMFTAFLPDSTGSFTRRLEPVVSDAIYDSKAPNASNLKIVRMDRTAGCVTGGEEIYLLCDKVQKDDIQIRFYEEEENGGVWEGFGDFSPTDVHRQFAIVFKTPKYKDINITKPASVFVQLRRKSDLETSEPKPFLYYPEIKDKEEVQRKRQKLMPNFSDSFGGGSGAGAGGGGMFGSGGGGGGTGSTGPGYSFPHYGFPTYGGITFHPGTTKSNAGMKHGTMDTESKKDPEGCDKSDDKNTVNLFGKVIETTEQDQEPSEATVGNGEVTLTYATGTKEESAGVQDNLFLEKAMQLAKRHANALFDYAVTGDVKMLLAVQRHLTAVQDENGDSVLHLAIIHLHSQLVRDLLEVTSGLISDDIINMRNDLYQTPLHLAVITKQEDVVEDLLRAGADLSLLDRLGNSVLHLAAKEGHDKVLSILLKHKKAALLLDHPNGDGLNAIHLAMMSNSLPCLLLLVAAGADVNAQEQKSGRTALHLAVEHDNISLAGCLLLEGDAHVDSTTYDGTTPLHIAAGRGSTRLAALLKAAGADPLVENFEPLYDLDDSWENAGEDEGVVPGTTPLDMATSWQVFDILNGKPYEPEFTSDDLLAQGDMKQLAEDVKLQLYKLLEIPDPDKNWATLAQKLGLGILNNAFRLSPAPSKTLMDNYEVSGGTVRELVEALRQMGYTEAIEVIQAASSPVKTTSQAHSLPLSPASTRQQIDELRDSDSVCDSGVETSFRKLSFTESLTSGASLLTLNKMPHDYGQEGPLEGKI
Cellular tumor antigen p53 (Homo sapiens), sequence (P04637 whole entry, looked up): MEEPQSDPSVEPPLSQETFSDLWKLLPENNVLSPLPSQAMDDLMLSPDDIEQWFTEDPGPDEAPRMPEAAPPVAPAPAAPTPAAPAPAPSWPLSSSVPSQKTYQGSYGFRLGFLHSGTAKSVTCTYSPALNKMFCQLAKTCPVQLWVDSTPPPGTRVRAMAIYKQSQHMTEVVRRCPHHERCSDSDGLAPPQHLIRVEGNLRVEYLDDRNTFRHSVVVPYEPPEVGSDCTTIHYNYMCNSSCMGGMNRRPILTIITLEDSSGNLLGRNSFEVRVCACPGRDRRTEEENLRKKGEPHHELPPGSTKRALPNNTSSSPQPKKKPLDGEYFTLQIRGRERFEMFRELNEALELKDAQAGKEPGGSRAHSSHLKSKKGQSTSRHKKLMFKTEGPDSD

CC(C)CCCCCCOC(=O)CCCCC(=O)OCCCCCCC(C)C
not listed: [20]
inactive: all other assays above

C[C@@H]1C[C@H]2[C@@H]3CCC4=CC(=O)C=C[C@]4(C)[C@@]3(F)[C@@H](O)C[C@]2(C)[C@@]1(O)C(=O)COP(=O)(O)O
not listed: [16] | [20]
inactive: all other assays above

CC(C)(C)c1ccc(O)c(C(C)(C)C)c1
active: [4] 0.162 µM | [17] 50 µM
not listed: [12]
inactive: all other assays above

CCCOc1sc(C(=O)N2CCC(c3cc(CN)ccc3F)CC2)c(C)c1Br
not listed: [16] | [20]
inactive: all other assays above

CC(=O)CC(C)(C)O
active: [1] 0.118 µM
not listed: [16]
inactive: all other assays above

Oc1cccc(O)c1
not listed: [12] | [16]
inactive: all other assays above

CN(C)C=O
not listed: [20]
inactive: all other assays above

C=C(C)C(=O)OCCC(F)(F)C(F)(F)C(F)(F)C(F)(F)C(F)(F)C(F)(F)F
active: [8] 14 µM
not listed: [12] | [20]
inactive: all other assays above

COc1ccc([N+](=O)[O-])cc1N
active: [18] 9.92 µM
not listed: [12]
inactive: all other assays above

CCCCOCCO
not listed: [16]
inactive: all other assays above

CCCCCCCCOC(=O)CCCCCCCCC(=O)OCCCCCCCC
not listed: [20]
inactive: all other assays above

COCC(C)OCC(C)O (stereo unspecified)
not listed: [16] | [20]
inactive: all other assays above

C#C[C@]1(O)CC[C@H]2[C@@H]3CCC4=CC(=O)CC[C@@H]4[C@H]3CC[C@@]21C
active: [2] 7.81 µM | [3] 0.321 µM | [7] 32.1 µM | [14] 15.9 µM | [18] 0.0729 µM
not listed: [16] | [20]
inactive: all other assays above
